IDE exosite inh: insulin-degrading enzyme (human) exo-site inhibition | P14735 | purified IDE, FL-6b probe fluorescence polarization; hits give low values | z-score at 20 µM | hit rate 6.3% among 17,000 | AID 1259349;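 active = z-score of -3 or lower, meaning strong loss of probe binding signal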;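 also: His-tagged human IDE residues 42-1019 made in E. coli with 30 nM FL-6b probe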
Target sequence (P14735 42-1019 limits assumed): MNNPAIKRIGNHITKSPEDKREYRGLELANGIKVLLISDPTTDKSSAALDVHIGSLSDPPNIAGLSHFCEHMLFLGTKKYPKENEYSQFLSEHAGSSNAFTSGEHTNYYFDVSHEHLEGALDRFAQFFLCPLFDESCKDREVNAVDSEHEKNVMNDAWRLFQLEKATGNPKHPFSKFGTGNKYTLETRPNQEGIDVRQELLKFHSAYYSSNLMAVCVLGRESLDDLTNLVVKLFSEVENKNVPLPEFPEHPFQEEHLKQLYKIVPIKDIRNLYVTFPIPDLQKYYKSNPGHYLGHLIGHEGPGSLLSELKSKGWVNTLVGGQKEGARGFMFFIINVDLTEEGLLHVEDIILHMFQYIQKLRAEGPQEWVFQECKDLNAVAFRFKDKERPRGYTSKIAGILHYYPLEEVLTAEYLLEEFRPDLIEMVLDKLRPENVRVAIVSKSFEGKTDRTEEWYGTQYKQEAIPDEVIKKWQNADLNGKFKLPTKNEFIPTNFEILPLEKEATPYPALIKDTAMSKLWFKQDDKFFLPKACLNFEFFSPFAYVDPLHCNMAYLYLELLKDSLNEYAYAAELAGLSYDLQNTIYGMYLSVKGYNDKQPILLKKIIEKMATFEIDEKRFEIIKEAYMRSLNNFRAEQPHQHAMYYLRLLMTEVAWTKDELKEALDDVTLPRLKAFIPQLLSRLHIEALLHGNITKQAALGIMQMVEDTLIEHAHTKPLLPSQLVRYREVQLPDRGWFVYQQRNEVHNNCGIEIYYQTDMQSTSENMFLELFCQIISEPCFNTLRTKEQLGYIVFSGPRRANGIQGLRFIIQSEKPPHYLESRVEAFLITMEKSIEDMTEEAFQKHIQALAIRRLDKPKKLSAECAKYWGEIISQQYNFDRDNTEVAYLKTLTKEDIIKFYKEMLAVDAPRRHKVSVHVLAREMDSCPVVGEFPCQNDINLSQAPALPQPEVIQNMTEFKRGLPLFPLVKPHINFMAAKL
Starred values were filed as active, the others as inactive. The full list was thinned out, with hits kept by preference.

SMILES | IDE exosite inh
COc1ccc(-c2ccc(C3[C@H]4CNC[C@@H]3N4C(=O)NC3CCCC3)cc2)cc1 (stereo partly drawn) | 3
OC[C@H]1[C@@H](c2ccc(-c3ccccc3)cc2)[C@H]2CN(CCC(F)(F)F)CCCCN21 | 1.8
CC(C)C#Cc1ccc([C@@H]2[C@@H](CO)N3CCCCN(S(=O)(=O)Cc4ccccc4)C[C@H]23)cc1 | 1.2
O=C1NCCOCn2nncc2CC[C@H]1Cc1cccc(Cl)c1 | -0.57
OC[C@@H]1[C@H](c2ccc(/C=C/c3ccccc3)cc2)[C@@H]2CN(Cc3cccnc3)CCCCN12 | -5.2*
O=C(Cc1ccccn1)N1CC(=O)N2[C@@H](CO)[C@H](c3ccc(-c4ccccc4)cc3)[C@@H]2C1 | -1.5
O=C(NC1CCCCC1)N1CC(=O)N2[C@H](C1)[C@H](c1ccc(/C=C/c3ccccc3)cc1)[C@@H]2CO | -3.9*
COc1cccc(C#Cc2ccc([C@H]3[C@@H](CO)N4C(=O)CN(C(=O)Cc5cccnc5)C[C@@H]34)cc2)c1 | -1.6
O=C(CC1CC1)N1CC(=O)N2[C@H](CO)[C@H](c3ccc(C#Cc4cccc(F)c4)cc3)[C@H]2C1 | -3.9*
O=C(Nc1ccc(F)cc1)N1[C@@H]2CNC[C@H]1C2c1ccc(-c2cccnc2)cc1 (stereo partly drawn) | -0.059
COc1ccc(-c2ccc([C@@H]3[C@@H](CO)N4C(=O)CN(C(=O)C5CC5)C[C@@H]34)cc2)cc1 | -2.5
COc1ccc2c3c([nH]c2c1)[C@H](CO)N(S(=O)(=O)c1ccccc1)CC31CCN(C)CC1 | -1.3
O=C(C1CCCC1)N1CC(=O)N2[C@H](CO)[C@@H](c3ccc(C#CC4CCCC4)cc3)[C@@H]2C1 | 0.25
C/C=C/c1ccccc1[C@H]1[C@@H](CO)N(C(=O)Nc2ccccc2)[C@H]1C#N | 3.7
COCC(=O)N1[C@@H]2c3cccc(=O)n3C[C@@H]2[C@@H](CO)[C@@H]1C(=O)NCc1ccccc1 | 0.14
O=C1CN(S(=O)(=O)Cc2ccccc2)C[C@H]2[C@H](c3ccc(C#Cc4cccc(F)c4)cc3)[C@@H](CO)N12 | 3.8
O=S(=O)(c1cccc(F)c1)N1CC[C@@H]2[C@H]1c1cc(C#Cc3ccccc3F)ccc1N[C@@H]2CO | 2.5
COc1cccc(-c2ccc([C@@H]3[C@H]4CN(Cc5cncnc5)CCCCN4[C@H]3CO)cc2)c1 | -3.9*
CC(=O)N(CC1CCC1)C[C@H]1N[C@H](CO)[C@@H]1c1ccc(C2=CCCC2)cc1 | 0.21
N#C[C@H]1[C@H](c2ccc(C#Cc3ccccc3F)cc2)[C@@H](CO)N1C(=O)C1CCOCC1 | -5.9*
COc1ccc(NC(=O)N2CC(=O)N3[C@H](C2)[C@@H](c2ccc(-c4ccccc4)cc2)[C@@H]3CO)cc1 | 2.7
O=C1CCCCn2nncc2COC[C@H](Cc2ccccc2)N1 | -0.91
O=C(CC1CC1)N1CC(=O)N2[C@H](CO)[C@@H](c3ccc(C#Cc4cccc(F)c4)cc3)[C@@H]2C1 | -2.1
COc1ccc(NC(=O)N2[C@@H]3CNC[C@H]2C3c2ccc(-c3cccc(C(=O)N(C)C)c3)cc2)cc1 (stereo partly drawn) | 0.85
CN1C(=O)c2cc(NS(C)(=O)=O)ccc2OC[C@@H]2O[C@H](CC(=O)NCc3ccccc3)CC[C@@H]21 | -2.5
SMILES | IDE exosite inh
CCC(=O)N1CCCCN2[C@H](CO)[C@H](c3ccc(C#Cc4cccnc4)cc3)[C@@H]2C1 | -10*
O=C(c1ccc2c(c1)OCO2)N1CC(=O)N2[C@H](CO)[C@@H](c3ccc(C#CC4CCCC4)cc3)[C@@H]2C1 | 2.5
O=C(C1CCCCC1)N1CC(=O)N2[C@H](CO)[C@@H](c3ccc(C#CCc4ccccc4)cc3)[C@H]2C1 | 0.63
COc1cccc(-c2ccc([C@@H]3[C@H]4CN(C(=O)C5CCCCC5)CC(=O)N4[C@H]3CO)cc2)c1 | -7.6*
O=C(CC1CC1)N1CC(=O)N2[C@@H](CO)[C@H](c3ccc(/C=C/c4ccccc4)cc3)[C@@H]2C1 | -5*
O=C(c1ccncc1)N1CC(=O)N2[C@@H](CO)[C@@H](c3ccc(-c4ccccc4F)cc3)[C@@H]2C1 | -1.6
N#C[C@@H]1[C@@H](c2ccc(-c3ccncc3)cc2)[C@@H](CO)N1C(=O)C1CCOCC1 | 2.6
CO[C@@H](CN(C)C(=O)c1cnccn1)[C@H](C)CN([C@H](C)CO)S(=O)(=O)c1ccccc1 | -0.079
CCc1cnc(N2[C@@H](C#N)[C@@H](c3ccc(-c4cccc(F)c4)cc3)[C@@H]2CO)s1 | -0.99
CN(C)C(=O)C[C@H]1C[C@@H]2c3cc(NC(=O)Nc4ccc(F)cc4)ccc3O[C@@H]2[C@H](CO)O1 | 1.2
COc1ccc2c3c([nH]c2c1)[C@H](CO)N(Cc1ccccc1)CC31CN(C(=O)Nc2cccc(F)c2)C1 | -1.7
COCC#Cc1ccc([C@@H]2[C@@H](CO)N3C(=O)CN(C(=O)C4CCCCC4)C[C@@H]23)cc1 | 1.2
Cc1ccc(CN2CC(=O)N3[C@H](C2)[C@@H](c2ccc(Br)cc2)[C@@H]3CO)cc1 | 1.9
